Measured values as given in PubChem BioAssay (NCATS).
Inconclusive results are not listed. The source made the active and inactive calls. Calls come from the whole dose curve; as a rule, active = well fitted inhibition curve with a large enough effect; inconclusive = small, poorly fitted or top-dose-only effect; inactive = flat fitted curve, though single readings scatter.

Legend:
Assay in all cases: qHTS profiling for inhibitors of Plasmodium falciparum proliferation (AID 504749); note: nearly all actives have a fitted effect of over 60% in size
Details in all cases: P. falciparum in erythrocytes, SYBR Green DNA, 72 h; series mostly up to 28.7 µM
[1] = test system: AS120
In short: (§1)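 Three-day growth assay of blood-stage parasites in erythrocytes (0.3% parasitemia, 2.5% hematocrit) at 37 C, 5% CO2, quantified by SYBR Green DNA staining after overnight detergent lysis.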

[2] = test system: ATS189
In short: as §1

[3] = test system: CP201
In short: as §1

[4] = test system: CP211
In short: as §1

[5] = test system: CP215
In short: as §1

[6] = test system: CP262
In short: as §1

[7] = test system: CP266
In short: as §1

[8] = test system: CP268
In short: as §1

[9] = test system: CP269
In short: as §1

[10] = test system: CP297
In short: as §1

[11] = test system: CP305
In short: as §1

[12] = test system: CP315
In short: as §1

[13] = test system: CP325
In short: as §1

[14] = test system: CP329
In short: as §1

[15] = test system: CP335
In short: as §1

[16] = test system: DIV14
In short: as §1

[17] = test system: DIV17
In short: as §1

[18] = test system: DIV30
In short: as §1

[19] = test system: GB4
In short: as §1

[20] = test system: PC26
In short: as §1

Measured: Potency

CC(=O)OC1CC2CCC1(C)C2(C)C (stereo not given)
inactive: all assays above
